# Source: ChEMBL document CHEMBL1157539, “Thousands of chemical starting points for antimalarial lead identification” (Nature, 2010)
# Assays:
# Assay type in all cases: functional
# Plasmodium falciparum [1] = experiment: GSK_TCMDC: Inhibition of Plasmodium falciparum 3D7 in whole red blood cells, using parasite LDH activity as an index of growth. Test compounds present at 2uM
# Plasmodium falciparum [2] = experiment: GSK_TCMDC: Inhibition of Plasmodium falciparum Dd2 in whole red blood cells, using parasite LDH activity as an index of growth. Test compounds present at 2uM
# HepG2 = experiment: GSK_TCMDC: Percent inhibition of human HepG2 cell line. Test compounds present at 10uM.
SMILES,Inhibition (Plasmodium falciparum [1]) [%],Inhibition (Plasmodium falciparum [2]) [%],Inhibition (HepG2) [%]
c1ccc(CCNc2ncnc3c2[nH]c2ccccc23)cc1,95,94,50
Cc1nn(CC(C)C)c2sc(C(=O)N3CCN(S(=O)(=O)c4ccc(C#N)cc4)CC3)cc12,99,99,14
CS(=O)(=O)Nc1cccc(-c2cnc3[nH]cc(-c4cc(N)cc(C(=O)O)c4)c3c2)c1,96,96,40
CC1CN(Cc2ccccc2)CCN1c1ccc(NC(=O)c2cccs2)cc1.O=C(O)C(F)(F)F (stereo unspecified),96,96,0
CCn1c(-c2nonc2N)nc2c(-c3cccc(NC(=O)Nc4cccc(C#N)c4)c3)ncc(OCCCN)c21.O=C(O)C(F)(F)F,92,80,37
Cl.Nc1cc(C(F)(F)F)ccc1Cl,97,0,8
Cc1cc(N[C@@H](Cc2ccccc2)C(=O)Nc2ccccc2)nc(NCCc2cccs2)n1.O=C(O)C(F)(F)F,100,72,0
O=C(CC1SC(N2N=C(c3cccs3)CC2c2ccccc2)=NC1=O)Nc1ccc(Cl)cc1 (stereo unspecified),83,88,18
CN(C)CCN(C)Cc1ccc(-c2ccc(NC(=O)c3cccc(Cl)c3)cc2)cc1.O=C(O)C(F)(F)F,94,54,50
Cc1[nH]c(C)c([N+](=O)[O-])c(=O)c1-c1ccc(Oc2ccccc2)cc1,98,97,11
COc1ccc2nccc([C@@H](O)CN3CCC(NCCOc4ccccc4C(F)(F)F)CC3)c2c1.O=C(O)C(=O)O,98,95,2
Cc1cccc2c(C(=O)NC3CCN(Cc4ccccc4)CC3)cc(-c3cccnc3)nc12,81,10,12
CCN1CCC(N(Cc2ccc(-c3ccc(C(F)(F)F)cc3)o2)C(=O)Cn2c(CCc3cccc(F)c3F)nc(=O)c3ccccc32)CC1.O=C(O)C(O)C(O)C(=O)O,91,88,45
CN(C)CCCNc1ncnc2c1[nH]c1ccc(Br)cc12,100,19,3
CCN(CC)S(=O)(=O)c1ccc(CCOCCCCCNCC(O)c2cc(Cl)c(N)c(Cl)c2)s1.O=C(O)/C=C/C(=O)O (stereo unspecified),96,80,35
CC(=O)c1cccc2cc(C(=O)NC3CCC(CCN4CCc5ccc(C#N)cc5C4)CC3)[nH]c12.Cl (stereo unspecified),100,17,12
COc1ccccc1N1CCN(C(C(=O)NCc2ccc3c(c2)OCO3)c2ccc(C)cc2)CC1 (stereo unspecified),85,81,1
CCCN(C(=O)c1ccccc1C)c1nnc(-c2cccc(C)c2)s1,91,67,8
Cl.N=c1c2c(n(Cc3cccc(Cl)c3)c3c1CCC3)CCCC2,97,86,0
CN1CCC(NCc2ccc(-c3ccc(S(=O)(=O)NCc4ccccc4)c(F)c3)cc2)CC1.O=C(O)C(F)(F)F,99,89,53
CCCCCCN1CCC(CNCc2cccc([N+](=O)[O-])c2)CC1.O=C(O)C(F)(F)F,95,15,16
CCC(C)NS(=O)(=O)c1ccc2nc(Nc3ccc(C)c(Cl)c3)n(C(C)C(C)C)c2c1 (stereo unspecified),98,98,22
CC(=O)Nc1ccc(CN2CCC(CNC(=O)c3cc(-c4cccc(C(F)(F)F)c4)cs3)C2)cc1.O=C(O)C(F)(F)F (stereo unspecified),97,3,24
Cc1ccc(NC(=O)c2ccc3ncccc3c2)cc1OC1CCN(Cc2ccsc2)CC1.O=C(O)C(F)(F)F,93,29,21
O=C(Nc1ccc(-c2nc3ccccc3[nH]2)cc1)c1ccc(S(=O)(=O)N2CCc3ccccc32)cc1,100,34,32
CC(C)c1ccc(NC(=O)Nc2ccc(CCNCCCc3ccccc3)cc2)cc1,100,56,22
CC(C)CCC[C@@H]([C@@H](CC1CCCCC1)C(=O)N[C@@H](CCCCNC(=O)OCc1ccccc1)C(=O)Nc1nccs1)N(O)C=O,98,90,0
